Source: PubChem BioAssay AID1159580 (chemical genetic matrix, 2015)
Values joined by “and” are separate entries in the source; they are usually repeats but may differ in a detail not shown here. Identical values can stand only once. Out of some 5,500 compounds screened, about 2,000 (36%) were called active. Inconclusive results (about 18%) are left out. Rule as the data show it: active = normalized growth mostly below about 0.91 (no sharp cut-off); inconclusive = no clear call, values can overlap the other calls; inactive = mostly above about 0.92. Some of the results follow.

Assay: chemical genetic growth profiling, strain panel (AID 1159580);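 also: tested at 20 µM; growth read once vehicle control cultures reached saturation at 30 °C; 1 = growth at the plate median or of vehicle wells; lower values mean less growth of the strain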
Details: S. cerevisiae deletion strains, growth OD

Measured: normalized growth

CC1(C)C(=O)C=C[C@@]2(C)C1=C(O)C(=O)[C@]1(C)C2CC[C@@]2(C)[C@H](c3ccoc3)C[C@H]3O[C@]321 (stereo partly specified)
inactive: locus YAL021C, strain ccr4, stronger effect = lower value 0.995 | locus YAL030W, strain snc1, stronger effect = lower value 0.96 | locus YBR021W, strain FUR4, stronger effect = lower value 0.996 | locus YBR171W, strain sec66, stronger effect = lower value 0.916 | locus YBR229C, strain ROT2, stronger effect = lower value 0.923 | locus YCL069W, strain vba3, stronger effect = lower value 0.959 | locus YCR088W, strain abp1, stronger effect = lower value 0.962 | locus YDL005C, strain med2, stronger effect = lower value 0.957 | locus YDL040C, strain nat1, stronger effect = lower value 0.957 | locus YDL185W, strain tfp1, stronger effect = lower value 0.955 | locus YDR001C, strain nth1, stronger effect = lower value 0.967 | locus YDR069C, strain doa4, stronger effect = lower value 0.99 | locus YDR334W, strain swr1, stronger effect = lower value 0.965 | locus YDR335W, strain msn5, stronger effect = lower value 0.969 | locus YDR388W, stronger effect = lower value 0.982 | locus YEL037C, strain rad23, stronger effect = lower value 0.966 | locus YEL061C, strain CIN8 (second series), stronger effect = lower value 0.95 | locus YER016W, strain bim1, stronger effect = lower value 0.934 | locus YER110C, stronger effect = lower value 0.978 | locus YER111C, strain swi4, stronger effect = lower value 0.925 | locus YFR010W, strain ubp6, stronger effect = lower value 0.95 | locus YGL078C, strain dbp3, stronger effect = lower value 0.934 | locus YGL167C, strain pmr1, stronger effect = lower value 0.954 | locus YGL227W, strain vid30, stronger effect = lower value 0.949 | locus YGL240W, strain doc1, stronger effect = lower value 0.916 | locus YHR079C, strain IRE1 (second series), stronger effect = lower value 0.972 | locus YHR094C, strain hxt1, stronger effect = lower value 0.975 | locus YHR200W, strain rpn10, stronger effect = lower value 0.951 | locus YIL073C, strain SPO22, stronger effect = lower value 0.868 | locus YJL092W, strain hpr5, stronger effect = lower value 0.961 | locus YJL115W, strain asf1, stronger effect = lower value 0.969 | locus YJL134W, strain LCB3, stronger effect = lower value 0.966 | locus YJL154C, strain vps35, stronger effect = lower value 0.977 | locus YJL168C, strain set2, stronger effect = lower value 0.985 | locus YJL187C, strain SWE1, stronger effect = lower value 0.928 | locus YKL009W, strain mrt4, stronger effect = lower value 0.885 | locus YKL068W, stronger effect = lower value 0.942 | locus YKR026C, strain gcn3, stronger effect = lower value 0.965 | locus YKR091W, strain srl3, stronger effect = lower value 0.969 | locus YLL001W, strain dnm1, stronger effect = lower value 0.931 | locus YLL026W, stronger effect = lower value 0.944 | locus YLL041C, strain sdh2, stronger effect = lower value 0.991 | locus YLR102C, strain apc9, stronger effect = lower value 0.967 | locus YLR357W, strain rsc2, stronger effect = lower value 1.03 | locus YLR370C, strain arc18, stronger effect = lower value 0.959 | locus YLR384C, strain iki3, stronger effect = lower value 0.973 | locus YMR078C, strain ctf18, stronger effect = lower value 0.936 | locus YMR129W, stronger effect = lower value 0.969 | locus YMR231W, strain pep5, stronger effect = lower value 0.931 | locus YNL067W, strain RPL9B, stronger effect = lower value 0.876 | locus YNL183C, strain NPR1, stronger effect = lower value 0.848 | locus YNL209W, strain ssb2, stronger effect = lower value 0.943 | locus YNL248C, strain rpa49, stronger effect = lower value 0.938 | locus YNL250W, strain rad50, stronger effect = lower value 0.97 | locus YNL271C, strain bni1, stronger effect = lower value 0.96 | locus YNL298W, strain CLA4, stronger effect = lower value 0.922 | locus YNL322C, strain KRE1 (second series), stronger effect = lower value 0.981 | locus YNR049C, strain mso1, stronger effect = lower value 0.962 | locus YOL006C, strain TOP1, stronger effect = lower value 0.666 | locus YOL012C, strain htz1 0.626 | locus YOR080W, strain dia2, stronger effect = lower value 0.964 | locus YOR270C, strain vph1, stronger effect = lower value 0.897 | locus YOR316C, strain cot1, stronger effect = lower value 0.984 | locus YPL078C, strain atp4, stronger effect = lower value 0.939 | locus YPL106C, strain sse1, stronger effect = lower value 0.91 | locus YPR141C, strain kar3, stronger effect = lower value 0.96
active: locus YAL026C, strain drs2, stronger effect = lower value 0.893 | locus YBL061C, strain skt5, stronger effect = lower value 0.884 | locus YBR009C, strain hhf1, stronger effect = lower value 0.672 | locus YBR023C, strain chs3, stronger effect = lower value 0.908 | locus YBR231C, strain swc5, stronger effect = lower value 0.901 | locus YBR279W, strain paf1, stronger effect = lower value 0.908 | locus YCL011C, strain gbp2, stronger effect = lower value 0.827 | locus YCL016C, strain dcc1, stronger effect = lower value 0.901 | locus YCL029C, strain bik1, stronger effect = lower value 0.879 | locus YCL061C, strain MRC1, stronger effect = lower value 0.897 | locus YDL035C, strain GPR1, stronger effect = lower value 0.641 | locus YDL074C, strain BRE1, stronger effect = lower value 0.377 | locus YDL101C, strain DUN1, stronger effect = lower value 0.786 | locus YDL134C, strain PPH21, stronger effect = lower value 0.608 | locus YDL192W, strain arf1, stronger effect = lower value 0.743 | locus YDR101C, strain arx1, stronger effect = lower value 0.843 | locus YDR137W, strain rgp1, stronger effect = lower value 0.602 | locus YDR159W, strain sac3, stronger effect = lower value 0.549 | locus YDR162C, strain NBP2, stronger effect = lower value 0.226 | locus YDR195W, strain ref2 0.785 | locus YDR297W, strain sur2, stronger effect = lower value 0.869 | locus YDR318W, strain mcm21, stronger effect = lower value 0.762 | locus YDR392W, strain spt3, stronger effect = lower value 0.219 | locus YDR502C, strain sam2, stronger effect = lower value 0.833 | locus YEL003W, strain gim4, stronger effect = lower value 0.851 | locus YER015W, strain faa2, stronger effect = lower value 0.902 | locus YER155C, strain BEM2 (second series), stronger effect = lower value 0.814 | locus YER155C, strain BEM2, stronger effect = lower value 0.57 | locus YER167W, strain BCK2, stronger effect = lower value 0.768 | locus YGL086W, strain mad1, stronger effect = lower value 0.767 | locus YGL173C, strain kem1, stronger effect = lower value 0.872 | locus YGL248W, strain PDE1, stronger effect = lower value 0.766 | locus YGL253W, strain hxk2, stronger effect = lower value 0.871 | locus YGR078C, strain PAC10, stronger effect = lower value 0.513 | locus YGR135W, strain pre9, stronger effect = lower value 0.854 | locus YGR252W, strain gcn5, stronger effect = lower value 0.734 | locus YHR013C, strain ard1, stronger effect = lower value 0.842 | locus YHR027C, strain rpn1, stronger effect = lower value 0.917 | locus YHR030C, strain SLT2, stronger effect = lower value 0.697 and 0.536 | locus YHR079C, strain IRE1, stronger effect = lower value 0.821 | locus YHR129C, strain ARP1, stronger effect = lower value 0.613 | locus YHR142W, strain chs7, stronger effect = lower value 0.8 | locus YIL066C, strain RNR3, stronger effect = lower value 0.381 | locus YIL125W, strain kgd1, stronger effect = lower value 0.928 | locus YIR030C, strain dcg1, stronger effect = lower value 0.907 | locus YJL095W, strain BCK1 (second series), stronger effect = lower value 0.777 | locus YJL095W, strain BCK1, stronger effect = lower value 0.363 and 0.62 | locus YJL129C, strain trk1, stronger effect = lower value 0.776 | locus YJL164C, strain tpk1, stronger effect = lower value 0.838 | locus YJL166W, strain qcr8, stronger effect = lower value 0.748 | locus YJL187C, strain SWE1 (second series), stronger effect = lower value 0.808 | locus YJR043C, strain POL32, stronger effect = lower value 0.781 | locus YJR066W, strain TOR1, stronger effect = lower value 0.757 | locus YKL085W, strain MDH1 (second series), stronger effect = lower value 0.885 | locus YKL085W, strain MDH1, stronger effect = lower value 0.885 | locus YKL160W, strain elf1, stronger effect = lower value 0.872 | locus YKL190W, strain CNB1, stronger effect = lower value 0.751 | locus YKR001C, strain vps1, stronger effect = lower value 0.777 | locus YLR027C, strain aat2, stronger effect = lower value 0.791 | locus YLR039C, strain RIC1, stronger effect = lower value 0.404 | locus YLR058C, strain SHM2, stronger effect = lower value 0.782 | locus YLR113W, strain HOG1, stronger effect = lower value 0.776 | locus YLR221C, strain rsa3, stronger effect = lower value 0.759 | locus YLR258W, strain gsy2, stronger effect = lower value 0.88 | locus YLR262C, strain YPT6 (second series), stronger effect = lower value 0.624 | locus YLR262C, strain YPT6, stronger effect = lower value 0.382 | locus YLR268W, strain sec22, stronger effect = lower value 0.788 | locus YLR320W, strain mms22, stronger effect = lower value 0.639 | locus YLR342W, strain FKS1 (second series), stronger effect = lower value 0.578 | locus YLR342W, strain FKS1, stronger effect = lower value 0.881 | locus YLR371W, strain rom2, stronger effect = lower value 0.706 | locus YLR418C, strain cdc73, stronger effect = lower value 0.318 | locus YML016C, strain PPZ1, stronger effect = lower value 0.887 | locus YML032C, strain rad52, stronger effect = lower value 0.811 | locus YML120C, strain ndi1, stronger effect = lower value 0.884 | locus YML124C, strain tub3, stronger effect = lower value 0.922 | locus YMR058W, strain fet3, stronger effect = lower value 0.875 | locus YMR125W, strain sto1, stronger effect = lower value 0.876 | locus YMR205C, strain PFK2, stronger effect = lower value 0.674 | locus YMR223W, strain ubp8, stronger effect = lower value 0.865 | locus YMR307W, strain GAS1, stronger effect = lower value 0.502 | locus YNL071W, strain lat1, stronger effect = lower value 0.44 | locus YNL233W, strain BNI4, stronger effect = lower value 0.706 | locus YNL307C, strain MCK1, stronger effect = lower value 0.505 | locus YNR052C, strain pop2, stronger effect = lower value 0.863 | locus YOL147C, strain pex11, stronger effect = lower value 0.804 | locus YOR001W, strain rrp6, stronger effect = lower value 0.841 | locus YOR061W, strain CKA2, stronger effect = lower value 0.847 | locus YOR069W, strain VPS5, stronger effect = lower value 0.889 | locus YOR070C, strain gyp1, stronger effect = lower value 0.809 | locus YOR083W, strain WHI5, stronger effect = lower value 0.875 | locus YOR106W, strain vam3, stronger effect = lower value 0.801 | locus YOR136W, strain idh2, stronger effect = lower value 0.891 | locus YOR144C, strain elg1, stronger effect = lower value 0.855 | locus YOR184W, strain ser1, stronger effect = lower value 0.487 | locus YOR231W, strain MKK1, stronger effect = lower value 0.706 | locus YOR265W, strain rbl2, stronger effect = lower value 0.918 | locus YOR290C, strain snf2, stronger effect = lower value 0.84 | locus YPL051W, strain arl3, stronger effect = lower value 0.831 | locus YPL240C, strain hsp82, stronger effect = lower value 0.861 | locus YPL256C, strain CLN2, stronger effect = lower value 0.747 | locus YPR119W, strain clb2, stronger effect = lower value 0.915 | locus YPR163C, strain tif3, stronger effect = lower value 0.665 | locus YPR167C, strain met16, stronger effect = lower value 0.85 | strain wtn01, stronger effect = lower value 0.765
